# Source: PubChem (National Center for Advancing Translational Sciences (NCATS))
# Sampled rows, rich in hits. Any-hit rate of the full collection: about 2.3%.
# USP1 inh: blocks the human USP1/UAF1 deubiquitinase complex. O94782. recombinant USP1/UAF1, Ub-Rhodamine cleavage fluorescence. Potency, µM (titrated, usually from 57.1 µM), without a hit: at the top dose activity change, negative = inhibition, usual class: inhibitors. 0.23% of 390,000 active. AID 743255; further: potency means the concentration at half of the fitted maximal effect; nearly all actives have a fitted effect of over 60% in size
#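 High-throughput fluorogenic screen: 1nM USP1/UAF1 complex, Ub-Rho substrate 150nM final, 50mM HEPES pH 7.8 with 0.5mM EDTA, 0.1 mg/ml BSA, 1mM TCEP and 0.01% Tween-20.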
# Coupling enz: coupling enzyme interference in Giardia aldolase counter-screen | coupling enzyme system counterscreen, AmpLite Red fluorescence | activity change, negative = inhibition, % at 58.2 µM, hits read low | 0.67% of 290,000 active | AID 2472; in the data active means activity change below about -30%
#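 Compounds tested against the coupling enzymes alone at 57.5 uM final; readout was AmpLite Red fluorescence (525/598 nm) after 20 min at RT.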
# Tau fibril ThT: inhibitors of human tau fibril formation, thioflavin T binding; 2.1% of 270,000 active; Potency, µM (series often up to 57.4 µM), without a hit: at the highest dose activity, negative = inhibition, actives largely listed as inhibitors; P10636; recombinant tau K18 P301L, heparin-induced fibrillization, ThT fluorescence; further: potency means the concentration at half of the fitted maximal effect; nearly all actives have a fitted effect of over 55% in size
# Target sequence (P10636 561-689 P618L limits assumed): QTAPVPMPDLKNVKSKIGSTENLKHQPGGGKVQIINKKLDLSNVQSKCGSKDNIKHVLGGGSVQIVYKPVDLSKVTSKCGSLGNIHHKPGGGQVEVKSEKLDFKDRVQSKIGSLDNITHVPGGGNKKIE
#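 Tau K18 P301L fragment (15 uM unlabeled plus 0.24 uM Alexa 594-labeled) in 100 mM sodium acetate pH 7 with compound, fibrillization induced by 20 uM heparin for 6 hr at 37 C. Thioflavin T (30 uM) added, fluorescence read after 1 hr (ex 450, em 510 nm).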
# Tau fibril FP: inhibitors of human tau fibril formation; 0.39% of 280,000 active; K18 P301L tau heparin fibrillization, Alexa594 FP, 6 h; P10636; Potency, µM (doses to about 57.7 µM), for the others: top-dose activity, negative = inhibition, most hits filed as inhibitors; further: potency means the concentration at half of the fitted maximal effect; nearly all actives have a fitted effect of over 55% in size
#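 Read-out: fluorescence polarization of Alexa 594-labeled tau (0.24 uM), 555 nm excitation, 632 nm emission. Mixtures held 15 uM unlabeled K18 P301L, compound and 20 uM heparin, pH 7 acetate buffer, incubated 6 hr at 37 C.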
# Tau fluor counter: counter-screen for tau fibril formation inhibitors; tau K18 P301L (four-repeat tau fragment) Alexa594 fluorescence, heparin fibrillization; Potency, µM (series often up to 57.7 µM), for the others: at the highest dose activity change, negative = decrease; 0.93% of 280,000 active; AID 1463; further: potency means the concentration at half of the fitted maximal effect; nearly all actives have a fitted effect of over 55% in size
#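 Human K18 P301L tau (15 uM unlabeled plus 0.24 uM Alexa 594-labeled, final) in 100 mM sodium acetate pH 7 was mixed with compound and 20 uM heparin and incubated 6 hr at 37 C.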
# Starred values were filed as active, the others as inactive; ? = inconclusive; . = not tested or not shown; [ ] = remark or other dose. Unless noted, the call rests on the fitted dose curve; in most records, active means well fitted curve in the direction sought with a large enough effect; inconclusive means small, poorly fitted or top-dose-only effect, or another doubt; inactive means no such curve, though single readings can be large; an effect the other way counts as inactive or inconclusive. On the % scale 0 is the no-effect control and ±100 the full control effect.
SMILES,USP1 inh,Coupling enz,Tau fibril ThT,Tau fibril FP,Tau fluor counter
CNc1nc(-c2ccc([N+](=O)[O-])cc2)cs1,-9%,4,13µM*,11%,-13%
Cc1onc(-c2ccccc2Cl)c1C(=O)Nc1sc2c(c1C#N)CCC2,-24%,0,28µM*,?,?
CC1CCN(S(=O)(=O)c2ccc(C(=O)Nc3ccccc3-c3nc4ccccc4[nH]3)cc2)CC1,-5%,-1,18%,28µM*,?
CC1OC(Oc2c(-c3cc(O)c(O)c(O)c3)oc3cc(O)cc(O)c3c2=O)C(O)C(O)C1O (stereo not drawn),-25%,-47*,?,-7%,?
N#Cc1c(N2CCOCC2)nc(N)c2c(N)nc3c(c12)CC(CCl)O3 (stereo not drawn),-3%,-5,-15%,4%,-21%
O=C(ONc1ccc(N=NC(=O)c2ccccc2O)cc1)c1ccccc1,?,-1,4.5µM*,1%,?
CC(C)(C)C(=O)c1sc2nc(-c3cccs3)cc(C(F)(F)F)c2c1N,1.3µM*,0,?,-6%,-5%
COc1ccc(Nc2nc3ccc(Cl)cc3nc2-n2nc(C)cc2C)cc1,-17%,.,-6%,0%,-21%
C[C@@H]1NC(=O)[C@@H](C)COC(=O)[C@H](C)NC(=O)[C@@H](C)COC1=O,.,1,-3%[11.5 µM],-7%[11.6 µM],-4%[11.6 µM]
Cc1ccc(Nc2c(-c3c[nH]c4ccccc34)nc3cc(C)ccn23)cc1,?,.,?,3%,11µM*[quencher]
O=C(O)c1cc(N/N=C/C(Cl)=C/c2ccccc2)ccc1Cl,-26%,0,14µM*,-4%,-29%
COc1cc(Cl)c(C)cc1NC(=O)c1cc(CN2CCOCC2)on1,-10%,.,-4%,-4%,-15%
CCOc1ccc(NC(=O)CSc2nc(-c3cccs3)cc(C(F)(F)F)c2C#N)cc1,?,.,-3%,-7%,4%
C=CCn1c(N)c(C(=O)NCC2CCCO2)c2nc3ccccc3nc21 (stereo not drawn),?,-56*,-6%,1%,-7%
COCc1cc(C)nc(OCC(=O)N/N=C/c2ccc(-c3cc([N+](=O)[O-])ccc3C)o2)c1C#N,-7%,6,-20%,1%,?
O=C(Nc1ccc(O)c2c(=O)cc(-c3ccccc3Cl)oc12)c1cc(Cl)cc(Cl)c1,.,7,.,.,.
Cn1c(=O)c2c(nc(NNC(=O)C(F)(F)F)n2C)n(C)c1=O,-23%,1,-15%,-4%,-11%
C=CCn1c(-c2cc(-c3ccccc3)sc2N)n[nH]c1=S,-27%,-1,?,16%,?
O=C(Nc1sc2c(c1C(=O)Nc1cccc(Cl)c1)CCCC2)c1cccs1,-3%,.,11µM*,?,-17%
Cc1[nH]c2ccccc2c1Cc1nnc(SCc2ccccc2)o1,?,-4,?,?,18µM*[quencher]
Cc1cc(C)c2c(c1)/C(=N\N=c1\sc3ccccc3n1C)C(=O)N2,-8%,-3,4.5µM*,6%,-7%
COc1ccccc1NC(=O)c1c(NCc2sccc2C)sc2c1CCCCC2,4%,.,?,0%,-19%
COc1ccc(OC)c(Nc2nc(NCCC(C)C)nc(N)c2[N+](=O)[O-])c1,-13%,-1,25µM*,-9%,20µM*[quencher]
O=C1/C(=C/c2ccncc2)CCC/C1=C\c1ccncc1,?,3,5µM*,5µM*,-17%
Clc1cccc(CN2CCSCC2)c1Cl,-17%,1,.,.,.
SMILES,USP1 inh,Coupling enz,Tau fibril ThT,Tau fibril FP,Tau fluor counter
Cc1cccc(Cn2c(C(=O)OC(C)C)cc3c2ccn3C)c1,-21%,-32*,35µM*,?,?
O=C(NNC(=S)Nc1ccc(Cl)c(Cl)c1)c1cccc([N+](=O)[O-])c1,-11%,0,.,?,1.8µM*[quencher]
C=CCn1c(O)c(C2=c3ccccc3=NC2=O)s/c1=N/c1nccs1,-18%,2,?,?,?
CCc1ccc(-n2c(=O)c3ccccc3n(Cc3ccccc3C#N)c2=O)cc1,-21%,.,-2%,-9%,-11%
CCOC(=O)c1cc(-c2ccccc2)nn1-c1ccccn1,-8%,-34*,-3%,4%,2%
CSc1ccc(C2C(C#N)=C(N)N(c3ccccc3)C3=C2C(=O)CCC3)cc1 (stereo not drawn),-16%,-8,?,-4%,-21%
CCn1c(SCC(=O)NNC(=O)c2ccc(OC)cc2)nnc1-c1ccco1,-27%,0,5.6µM*,0%[2.34 µM],-45%
Cc1ccc(NC(=S)N2CCN(S(C)(=O)=O)CC2)cc1C,-15%,.,.,.,.
Nc1ccc2nc(-c3ccccn3)[nH]c2c1,-27%,-16,25µM*,-7%,?
COc1ccc(NC2=C(NC(C)=O)C(=O)c3ccccc3C2=O)cc1,-12%,-25,.,.,.
Clc1ccc2nc(-c3cccs3)c(Nc3ccc4c(c3)OCCO4)n2c1,-19%,.,1%,10%,?
CCOC(=O)N1CCN(c2cc(NCCC(=O)O)c3c4c(onc24)-c2ccccc2C3=O)CC1,14µM*,-54*,11µM*,32µM*,?
O=c1cc(-c2ccccc2Cl)oc2c([N+](=O)[O-])ccc(O)c12,.,1,?,1%[81.3 µM],-8%[81.3 µM]
CC(N)(C(=O)O)c1cccc(CC(=O)O)c1 (stereo not drawn),.,.,3%,0%,4%
CCN(CC)c1ccc(/C=N/NC(=O)c2c[nH]c3ccccc23)cc1,-11%,0,5µM*,7%,13µM*[quencher]
COc1cc2c(cc1OC)CC(=O)N(C)CC2,-13%,3,6%,2%,9%
C[C@]12c3[nH]c4ccc(Cl)cc4c3CCN1C(=O)[C@@H](CC(=O)NCc1ccco1)C[C@@H]2C(=O)N1CCOCC1,-28%,.,.,.,.
CC(=O)Oc1ccc(N(C(C)=O)S(=O)(=O)c2ccccc2)c2ccccc12,-6%,.,.,.,.
COc1cccc(OC)c1OC(=O)c1ccccc1,-6%,.,.,.,.
Cn1cc(C(=O)N/N=C/C2=C(N3CCOCC3)C(=C\c3ccccc3)/CC2)ccc1=O,7%,2,?,16%,-12%
O=C(NC1(C(F)(F)F)NC(=O)N(CCc2ccccc2)C1=O)c1ccccc1Cl (stereo not drawn),-16%,.,-7%,-6%,-17%
CCn1c(C)nc2cc(C(=O)N=Nc3c(O)[nH]c4c(C)cc(C)cc34)ccc21,.,1,7.1µM*,-12%,-26%
CN(C)CCNC=C(C(=O)Nc1ccc(Cl)cc1Cl)C(=O)Nc1ccc(Cl)cc1Cl,-18%,6,3%,10µM*,?
Cc1ccccc1C1=C/C(=C(\SS/C(C(=O)c2ccc(OCC(=O)O)c(Cl)c2Cl)=C2\C=C(c3ccccc3C)SS2)C(=O)c2ccc(OCC(=O)O)c(Cl)c2Cl)SS1,32µM*,.,.,.,.
